A selection: hits, their analogues and other compounds. The true share with any hit is near 1.4%.
ERK EGF inh: qHTS Assay for Inhibitors of the ERK Signaling Pathway using a Homogeneous Screening Assay; Stimulation with EGF | HEK293-V1b, EGF-stimulated phospho-ERK AlphaScreen | Potency, µM (series often up to 11.5 µM), inactives show at the top dose activity change, negative = inhibition, actives largely listed as inhibitors | 130,000 compounds, 0.41% hits | AID 1454, 2008;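 note: plate controls were stimulated vehicle wells for no effect and unstimulated vehicle basal for full effect; nearly all actives have a fitted effect of over 55% in size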
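HEK293 cells stably expressing V1b receptor, serum-reduced (1% FBS) overnight, got compound for 30 min at 37C, then 25 nM EGF for 5 min. Lysate phospho-ERK read by AlphaScreen SureFire; AC50 from Hill fits.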
HttQ103 aggreg: qHTS Multiplex Assay to Identify Dual Action Probes in a Cell Model of Huntington: Aggregate Formation (GFP). PC12 HttQ103-GFP aggregates, Acumen cytometry, 40 h. Potency, µM (top dose mostly 46.1 µM), for inactives: at the highest dose activity change, negative = inhibition, hits mostly inhibitors. 220,000 compounds, 1.1% hits; note: % is set by controls: 0 for no effect and ±100 for the full control effect; nearly all actives have a fitted effect of over 60% in size
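Aggregates are detected as GFP objects 1–25 µm with signal 6 STDEV over background in lysates of induced PC12 cells. These carry Huntingtin exon 1 with 103 glutamines fused to GFP under an ecdysone promoter; compounds titrated.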
HTT cytoprotect: qHTS Multiplex Assay to Identify Dual Action Probes in a Cell Model of Huntington: Cytoprotection (ATP). Potency, µM (titrated, usually from 56.4 µM), inactives show cytoprotection (ATP increase), most hits filed as activators. PC12 HTT-Q103 induced, cytoprotection, ATP luminescence, 40 h. 230,000 compounds, 0.14% hits; note: % of control where 0% means no effect; nearly all actives have a fitted effect of over 45% in size
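Stable PC12 Q103-GFP cells in serum-supplemented, phenol red-free DMEM; induction by tebufenozide at 100 nM final; compound dose series; cell viability quantified luminescently from ATP.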
An asterisk follows results filed as active; ! = not active in a repeat; [ ] = remark or other dose. Calls come from the whole dose curve; as a rule, active = well fitted curve in the direction sought with a large enough effect; inconclusive = small, poorly fitted or top-dose-only effect, or another doubt; inactive = no such curve, though single readings can be large; an effect the other way counts as inactive or inconclusive. Potency is the fitted concentration of half-maximal effect.

What do the screens show for `COc1cc(NCCCC(C)N)c2ncccc2c1` (configuration not stated)?
HttQ103 aggreg: 17.8µM*!; HTT cytoprotect: -6.6%[10 µM]

How did COC(=O)c1ccccc1NC(=O)C1COc2ccccc2O1 (configuration not stated) do in these assays?
HttQ103 aggreg: inconclusive; HTT cytoprotect: 2.8%

How did COc1ccccc1-c1nc(Nc2ccncc2)c2ccccc2n1 do in these assays?
HTT cytoprotect: -31.2%

Results for O=C(CSc1cccc[n+]1[O-])CSc1cccc[n+]1[O-] ?
ERK EGF inh: -14.1%; HttQ103 aggreg: -8.6%; HTT cytoprotect: inconclusive

What do the screens show for `CN(CC[C@@H](Oc1ccc(-c2ccccc2)cc1)c1ccc(F)cc1)CC(=O)O`?
ERK EGF inh: 3.9%; HTT cytoprotect: 21.0%

How did Cc1ccc(NC(=O)CNC(c2ccccc2)c2ccccc2)c(F)c1 do in these assays?
ERK EGF inh: 3.5%; HttQ103 aggreg: 6.0%; HTT cytoprotect: 10.1%[10 µM]

Results for CC[n+]1ccc(/C=C2\Sc3ccccc3N2CCCS(=O)(=O)[O-])c2ccccc21 ?
ERK EGF inh: -6.4%

Results for COc1cccc2c1C(=O)C=C(C)C2=O ?
ERK EGF inh: -17.1%; HttQ103 aggreg: 14.1µM*; HTT cytoprotect: 8.5%[0.074 µM]

Results for NCC[C@H](O)C(=O)N[C@H]1C[C@@H](N)[C@@H](O[C@H]2O[C@@H](CN)[C@@H](O)[C@@H](O)[C@@H]2O)[C@@H](O)[C@@H]1O[C@H]1O[C@@H](CO)[C@@H](O)[C@@H](N)[C@@H]1O ?
ERK EGF inh: -5.4%[25.7 µM]; HTT cytoprotect: -2.0%[40.3 µM]

Results for COc1ccc(N2CCN(C(=O)c3ccc(NS(=O)(=O)c4ccc(F)c(F)c4)cc3)CC2)cc1 ?
HttQ103 aggreg: 10µM*; HTT cytoprotect: -12.7%[10 µM]

Results for CC[N+]1=C(C)C(C)(C)c2cc(C)ccc21 ?
ERK EGF inh: -7.9%; HttQ103 aggreg: 2.51µM*; HTT cytoprotect: -112.2%

How did CC(C)OCCCNc1ncnc2c1[nH]c1ccccc12 do in these assays?
HttQ103 aggreg: 7.08µM*; HTT cytoprotect: 19.1%[1.9 µM]

What do the screens show for `O=C(O)C1CCCN1c1ncnc2ccccc12` (configuration not stated)?
HttQ103 aggreg: -1.6%; HTT cytoprotect: -10.6%

Results for O=C(N/N=C/c1cn(-c2ccccc2)nc1-c1cccs1)c1ccc(Cl)cc1 ?
ERK EGF inh: 5.2%; HttQ103 aggreg: 11.2µM*; HTT cytoprotect: -5.0%[10 µM]

How did CN(Cc1ccccc1)c1ncnc(N)c1[N+](=O)[O-] do in these assays?
ERK EGF inh: -3.5%; HttQ103 aggreg: -32.0%[9.22 µM]; HTT cytoprotect: -10.6%[10 µM]

What do the screens show for `CCC(CNc1cc(OC)cc2cccnc12)NC1CCCCC1` (configuration not stated)?
ERK EGF inh: 13.3%[57.5 µM]; HttQ103 aggreg: -21.2%[9.22 µM]; HTT cytoprotect: -65.6%[10 µM]

How did COC(=O)/C=C1\S/C(=N/NC(=O)c2ccccc2)NC1=O do in these assays?
HttQ103 aggreg: -0.3%; HTT cytoprotect: 11.2%

Results for CCCOc1ccc(Cn2cnc3ccccc32)cc1 ?
HttQ103 aggreg: 25.1µM*; HTT cytoprotect: -8.7%

Results for O=C(CSc1ccc(Cl)cc1)N1CCN(c2ccc(Cl)cc2[N+](=O)[O-])CC1 ?
HttQ103 aggreg: 11.2µM*; HTT cytoprotect: -45.6%

Results for COCCNc1ncnc2ccc(-c3cccc(OC)c3)cc12 ?
HTT cytoprotect: -167.0%

Results for Cc1cccc(NC(=S)NCC(C)CSc2ccc(Cl)cc2)c1 (configuration not stated) ?
ERK EGF inh: -2.7%; HttQ103 aggreg: inconclusive; HTT cytoprotect: -85.7%

What do the screens show for `Clc1ccc(-c2nc3ccccn3c2CN2CCCCC2)cc1`?
ERK EGF inh: -2.4%; HttQ103 aggreg: 2.4%; HTT cytoprotect: -18.4%

How did COCCNc1nc2c(c(=O)n(C)c(=O)n2C)n1Cc1cccc(C)c1 do in these assays?
HttQ103 aggreg: 15.8µM*; HTT cytoprotect: -12.1%[10 µM]

How did CC(=O)N1CCN(c2ccc(Oc3ncnc4sccc34)cc2)CC1 do in these assays?
HttQ103 aggreg: 17.8µM*; HTT cytoprotect: 27.3%[10 µM]

Results for CN(CCCCCNC(=O)/C=N/O)Cc1ccccc1 ?
ERK EGF inh: -2.0%; HttQ103 aggreg: -2.5%; HTT cytoprotect: 6.9%[10 µM]

Results for COC(=O)c1ccccc1C[C@]1(C(=O)OC)C=C[C@H](C)[C@@H](c2ccccc2)N1C(=O)C(F)(F)F ?
ERK EGF inh: -0.3%; HTT cytoprotect: -17.9%

What do the screens show for `CN(C)Cc1c(-c2ccc(Cl)cc2)nc2ccccn12`?
ERK EGF inh: -4.9%; HttQ103 aggreg: 0.0316µM*; HTT cytoprotect: -37.8%

What do the screens show for `O=C(N/N=C/c1c(O)ccc2ccccc12)c1cccc(C(F)(F)F)c1`?
ERK EGF inh: 6.5%; HttQ103 aggreg: 3.98µM*

What do the screens show for `C=C(C)COc1ccc2c(C)c(CC(=O)OC)c(=O)oc2c1C`?
HttQ103 aggreg: 11.2µM*; HTT cytoprotect: -2.9%[10 µM]

How did NC(N)=NC(N)=Nc1c(F)c(F)c(F)c(F)c1F do in these assays?
HTT cytoprotect: 12.5%[10 µM]

Results for O=S(=O)(c1ccccc1)N1CCN(c2cc(-c3ccccc3)nc3ncnn23)CC1 ?
HttQ103 aggreg: 11.2µM*; HTT cytoprotect: -18.6%[10 µM]

How did O=C(O)C[C@H](NC(=O)CP(=O)(O)O)C(=O)O.[NH-][C@@H]1CCCC[C@@H]1[NH-].[Pt] do in these assays?
HTT cytoprotect: 2.2%[10 µM]

What do the screens show for `C=C1CC[C@@H](O)C/C1=C/C=C1\CCC[C@]2(C)[C@@H]1CC[C@H]2[C@@H](C)CCCC(C)C`?
HTT cytoprotect: -39.1%

What do the screens show for `NNC(=O)CCc1ccc2ccc3ccccc3c2c1`?
HTT cytoprotect: 14.0%[10 µM]

How did Cc1ccc(O)c(/C=N/NC(=O)c2[nH]ncc2Br)c1 do in these assays?
ERK EGF inh: 7.7%; HttQ103 aggreg: inconclusive; HTT cytoprotect: -2.2%[10 µM]

What do the screens show for `C/C(CC(=O)Nc1ccc(Cl)c(C(F)(F)F)c1)=N\NC(=O)c1cccc(O)c1`?
ERK EGF inh: 8.2%; HttQ103 aggreg: -13.1%; HTT cytoprotect: -11.1%[10 µM]

How did CCSc1nnc(NC(=O)C(NC(=O)c2ccc(Cl)cc2)C(C)C)s1 (configuration not stated) do in these assays?
ERK EGF inh: 3.3%; HttQ103 aggreg: 31.6µM*

How did CCN(CC)c1ccc(N=Cc2ccc(N(CC)CC)cc2O)cc1 do in these assays?
HttQ103 aggreg: -5.2%; HTT cytoprotect: -23.3%

What do the screens show for `CC(=O)c1ccc(C)cc1OC(=O)c1cccc(F)c1`?
ERK EGF inh: 0.5%; HttQ103 aggreg: 2.6%; HTT cytoprotect: -37.0%

What do the screens show for `CC(=O)/C=C(\C)Nc1ccccc1O`?
ERK EGF inh: -7.1%[57.5 µM]; HttQ103 aggreg: 14.8%[9.22 µM]; HTT cytoprotect: 2.1%[10 µM]

Results for CCOC(=O)NC(NS(=O)(=O)c1ccccc1)(C(=O)OCC)C(F)(F)F (configuration not stated) ?
ERK EGF inh: 5.1%; HttQ103 aggreg: -19.6%

What do the screens show for `CN1C=C/C(=C\c2cc[n+](C)c3ccccc23)c2ccccc21`?
ERK EGF inh: 3.1%; HttQ103 aggreg: 7.08µM*; HTT cytoprotect: -184.4%
